Test [1] addresses Luciferin 4-monooxygenase (Photinus pyralis) (UniProt P08659). Put plainly: qHTS assay to identify small molecule inhibitors of firefly luciferase (AID 1224835). Also: nearly all actives have a fitted effect of over 25% in size. Also: potency is read from the fitted curve at half-maximal effect. The gist of the method:
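Quantitative HTS format; KM concentrations of both substrates. Purified P. pyralis FLuc activity quantified from luminescence images.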
A general note: Quantitative high-throughput screening tests each substance at several concentrations.

A short description of test [2]: qHTS assay to identify small molecule agonists of the constitutive androstane receptor (CAR) signaling pathway - cell viability counter screen (AID 1224836). Also: nearly all actives have a fitted effect of over 45% in size. The gist of the method: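 Fluorescence from CellTiter-Fluor indicates live cells after 23 h exposure. The human hepatoma line expresses hCAR and a CYP2B6-2.2kb reporter. Incubation medium contains 0.75 uM PK11195 (final).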

Test [3] can be described thus: qHTS assay to identify small molecule antagonists of the constitutive androstane receptor (CAR) signaling pathway - cell viability counter screen (AID 1224837). Also: nearly all actives have a fitted effect of over 45% in size. The gist of the method:
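Fluorescence from CellTiter-Fluor served as the viability signal. Human hepatoma HepG2 cells stably bearing hCAR and CYP2B6-2.2kb received compound plus CITCO (50 nM final) for 23 hr.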

Test [4] in a line: qHTS assay to identify small molecule antagonists of the estrogen related receptor signaling pathway with the pleiotropic PPARgamma coactivator (PGC) from Tox21 10K library - cell viability counter screen (AID 1224840; active = well fitted cell-killing curve with a large enough effect in the repeat runs, not every such curve was filed as active; also: nearly all actives have a fitted effect of over 40% in size). The gist of the method:
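Compounds in DMSO, alongside positive and negative controls, were pinned onto PGC/ERR cells (2,000 per well). Exposure lasted 17.5 hours at 37 C, followed by a 30-minute CellTiter-Fluor incubation and fluorescence reading.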

Test [5] has as its target Thyrotropin receptor (Homo sapiens) (UniProt P16473). Description: qHTS assay to identify small molecule agonists of the thyroid stimulating hormone receptor (TSHR) signaling pathway (AID 1224843; calls by dose curve; also: nearly all actives have a fitted effect of over 45% in size). The gist of the method: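 TSHR-expressing HEK293 cells (800 per well) were exposed to compounds for 30 min at room temperature. cAMP was then detected by HTRF competition with cAMP-d2 and anti-cAMP cryptate, read after 1 h at room temperature. Fifteen concentrations, triplicate.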

Test [6] in a line: qHTS assay to identify small molecule agonists of the hypoxia (HIF-1) signaling pathway - cell viability counter screen (AID 1224844; calls by dose curve; also: nearly all actives have a fitted effect of over 50% in size). An outline of the steps:
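Luminescent ATP content (CellTiter-Glo, 30 min, room temperature) served as the viability measure in HRE-bla ME-180 cells exposed to compounds for 17 hrs in low-serum medium (0.5% dialyzed FBS).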

A short description of test [7]: qHTS assay to identify small molecule agonists of H2AX (AID 1224845; active = well fitted activation curve with a large enough effect in the signal ratio in the repeat runs, not every such curve was filed as active; the % refers to the signal ratio). An outline of the steps:
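Wild-type CHO-K1 cells plated overnight, then exposed 3 hr at 37C to compounds at 15 concentrations (0.76% DMSO). Lysed, then HTRF anti-pH2AX(S139)-cryptate/anti-H2AX-d2 detection after 24 hr at room temperature; emissions 665 and 620 nm.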

Test [8] can be described thus: qHTS assay to identify small molecule agonists of the hypoxia (HIF-1) signaling pathway (AID 1224846; active = well fitted activation curve with a large enough effect in the signal ratio in the repeat runs, not every such curve was filed as active; the % refers to the signal ratio). The gist of the method:
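Measured by blue/green FRET after loading CCF4-AM: beta-lactamase expressed from a hypoxia response element in ME-180 cells. Test agents were delivered in DMSO and left 17 hrs; cells had been plated 5 hrs earlier in low-serum (0.5% dialyzed FBS) medium.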

The nature of test [9]: qHTS assay to identify small molecule agonists of H2AX - cell viability counter screen (AID 1224847; calls by dose curve; also: top concentration of the series differs between compounds; nearly all actives have a fitted effect of over 30% in size). The gist of the method:
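Viability of CHO-K1 (wild type) cells after 3 hr compound exposure was measured by CellTiter-Glo luminescence.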

A short description of test [10]: qHTS RealTime-Glo MT Cell Viability Assay in HepG2 cells - 24 hour (AID 1224867). Also: nearly all actives have a fitted effect of over 50% in size. An outline of the steps:
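HepG2 suspension premixed with RealTime-Glo reagents is plated at 600 cells per well and left 5 h at 37 C/5% CO2. Compounds in DMSO then go in, and bioluminescence reflecting viable cell number is recorded over 40 h.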

A short description of test [11]: qHTS RealTime-Glo MT Cell Viability Assay in HEK293 cells - 32 hour (AID 1224868). Also: top concentration of the series differs between compounds; nearly all actives have a fitted effect of over 50% in size. The gist of the method:
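Reads taken at 0, 8, 16, 24, 32 and 40 h from the same wells. HEK293 cells (600/well) carried RealTime-Glo reagents from seeding, with compound added after a 5 h settle at 37 C.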

Test [12] in a line: A CellTox Green Cytotoxicity Assay to monitor cytotoxicity in HEK293 cells - 0 hour (AID 1224869). Also: nearly all actives have a fitted effect of over 50% in size. The gist of the method: (§1)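 Each value comes from one timepoint of a single continuous run in which HEK293 cells with CellTox Green were exposed to compound for up to 40 h at 37 C, dye fluorescence rising with cell death.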
A short description of test [13]: qHTS RealTime-Glo MT Cell Viability Assay in HepG2 cells - 40 hour (AID 1224870). Also: nearly all actives have a fitted effect of over 50% in size. An outline of the steps: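 HepG2 cells mixed with RealTime-Glo MT reagents (NanoLuc plus cell-permeant prosubstrate) were seeded at 600 cells/well, incubated 5 h at 37 C/5% CO2, then pinned with compounds in DMSO; nonlytic luminescence tracked viability during 40 h treatment.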
Test [14] is described as follows: A CellTox Green Cytotoxicity Assay to monitor cytotoxicity in HEK293 cells - 40 hour (AID 1224871). Also: nearly all actives have a fitted effect of over 45% in size. The gist of the method:
as §1

Test [15] can be described thus: qHTS assay to identify small molecule agonists of the estrogen related receptor signaling pathway with the pleiotropic PPARgamma coactivator (PGC) from Tox21 10K library (AID 1224842). Also: nearly all actives have a fitted effect of over 15% in size. The gist of the method: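 PGC/ERR reporter cells (NTP line) were seeded 2,000 per well, rested 6 h at 37 C/5% CO2, then pin-dosed with compounds in DMSO for 18 h at 37 C; luciferase read by One-Glo luminescence after 30 min at room temperature.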

The nature of test [16]: qHTS assay to identify small molecule agonists of the estrogen related receptor (ERR) signaling pathway from Tox21 library (AID 1224849; calls by dose curve; also: nearly all actives have a fitted effect of over 15% in size). The following applies: ERR reporter cell line, ONE-Glo luciferase, 18 h; at 92.4 µM (top of the series) unless noted. The gist of the method:
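We plated ERR reporter cells, waited 6 h, added compounds in DMSO by pin tool and incubated them 18 h at 37 C. ONE-Glo was then added and luminescence read after 30 min.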

Test [17] concerns the target Nuclear receptor subfamily 1 group I member 3 (Homo sapiens) (UniProt Q14994). Description: qHTS assay to identify small molecule agonists of the constitutive androstane receptor (CAR) signaling pathway (AID 1224839).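 Also: HepG2 cells stably carrying human CAR and a CYP2B6 luciferase reporter; nearly all actives have a fitted effect of over 15% in size.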 The gist of the method: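 Stable hCAR/CYP2B6-2.2kb HepG2 line in DMEM with 10% FBS; compounds (15 concentrations) and 0.75 uM PK11195 final, 24 h at 37 C/5% CO2, then ONE-Glo luminescence after 30 min.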

Test [18] in a line: qHTS assay to identify small molecule antagonists of the estrogen related receptor signaling pathway with the pleiotropic PPARgamma coactivator (PGC) from Tox21 10K library (AID 1224841; call rule not given here). An outline of the steps: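 Compound exposure ran 18 hours at 37 C in PGC/ERR cells (2,000/well) that had first rested 6 hours in a 37 C/5% CO2 incubator. Luciferase activity was then detected with One-Glo after a 30-minute room-temperature step.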

Test [19] in a line: qHTS assay to identify small molecule antagonists of the estrogen related receptor (ERR) signaling pathway from Tox21 library (AID 1224848). Also: nearly all actives have a fitted effect of over 50% in size. An outline of the steps: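 Cells: ERR line, 2,000/well; 6 h preincubation 37 C/5% CO2. Cpd in DMSO via pin tool; 18 h, 37 C. ONE-Glo, 30 min RT, luminescence.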

Potency, outcome and activity change, positive = activation data for eight compounds are collected here from PubChem BioAssay (Tox21).

Values without a mark were called inactive. Results filed as inconclusive are left out. Activity calls are given as the source filed them. Unless noted, calls follow the shape of the dose curve; as a rule, active = well fitted curve in the direction sought with a large enough effect in the repeat runs; inconclusive = weak or mixed curves; inactive = no such curve, though single readings can be large; an effect the other way counts as inactive or inconclusive.
% is scaled to controls: 0 for no effect and ±100 for the full control effect.

Luciferin 4-monooxygenase (Photinus pyralis), sequence (P08659 whole entry, looked up): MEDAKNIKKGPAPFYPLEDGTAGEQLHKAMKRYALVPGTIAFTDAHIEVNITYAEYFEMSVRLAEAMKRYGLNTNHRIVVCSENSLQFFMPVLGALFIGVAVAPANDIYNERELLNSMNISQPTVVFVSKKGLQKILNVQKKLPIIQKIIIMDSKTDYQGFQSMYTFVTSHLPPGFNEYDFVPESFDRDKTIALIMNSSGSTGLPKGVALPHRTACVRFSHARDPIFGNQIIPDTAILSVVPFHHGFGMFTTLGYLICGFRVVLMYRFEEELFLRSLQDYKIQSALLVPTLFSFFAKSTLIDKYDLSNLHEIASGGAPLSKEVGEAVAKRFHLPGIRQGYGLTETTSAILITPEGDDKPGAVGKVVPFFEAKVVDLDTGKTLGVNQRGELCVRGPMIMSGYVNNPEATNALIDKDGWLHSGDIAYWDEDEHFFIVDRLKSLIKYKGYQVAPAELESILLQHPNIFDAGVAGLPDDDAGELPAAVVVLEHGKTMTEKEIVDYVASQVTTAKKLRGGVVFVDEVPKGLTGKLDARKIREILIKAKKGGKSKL
Thyrotropin receptor (Homo sapiens), sequence (P16473 whole entry, looked up): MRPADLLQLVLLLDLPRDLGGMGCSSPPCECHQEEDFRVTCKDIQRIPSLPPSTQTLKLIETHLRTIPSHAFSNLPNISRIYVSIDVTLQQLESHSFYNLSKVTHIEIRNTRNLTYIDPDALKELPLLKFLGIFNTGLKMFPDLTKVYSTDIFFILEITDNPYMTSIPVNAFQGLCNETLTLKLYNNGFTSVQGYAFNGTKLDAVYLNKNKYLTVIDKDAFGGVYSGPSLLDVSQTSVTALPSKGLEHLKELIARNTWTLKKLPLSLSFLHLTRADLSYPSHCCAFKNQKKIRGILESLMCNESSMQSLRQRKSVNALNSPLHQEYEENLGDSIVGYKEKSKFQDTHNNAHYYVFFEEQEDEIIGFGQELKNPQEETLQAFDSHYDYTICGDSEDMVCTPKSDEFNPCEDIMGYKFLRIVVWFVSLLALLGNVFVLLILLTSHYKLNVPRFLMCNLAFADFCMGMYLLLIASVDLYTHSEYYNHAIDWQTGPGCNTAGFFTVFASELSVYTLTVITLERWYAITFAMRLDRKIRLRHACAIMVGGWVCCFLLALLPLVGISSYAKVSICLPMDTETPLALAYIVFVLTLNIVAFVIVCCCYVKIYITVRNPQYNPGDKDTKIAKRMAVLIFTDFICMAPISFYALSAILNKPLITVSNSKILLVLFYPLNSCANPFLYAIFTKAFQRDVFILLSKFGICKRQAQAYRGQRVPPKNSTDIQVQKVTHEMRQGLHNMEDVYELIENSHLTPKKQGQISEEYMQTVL
Nuclear receptor subfamily 1 group I member 3 (Homo sapiens), sequence (Q14994 whole entry, looked up): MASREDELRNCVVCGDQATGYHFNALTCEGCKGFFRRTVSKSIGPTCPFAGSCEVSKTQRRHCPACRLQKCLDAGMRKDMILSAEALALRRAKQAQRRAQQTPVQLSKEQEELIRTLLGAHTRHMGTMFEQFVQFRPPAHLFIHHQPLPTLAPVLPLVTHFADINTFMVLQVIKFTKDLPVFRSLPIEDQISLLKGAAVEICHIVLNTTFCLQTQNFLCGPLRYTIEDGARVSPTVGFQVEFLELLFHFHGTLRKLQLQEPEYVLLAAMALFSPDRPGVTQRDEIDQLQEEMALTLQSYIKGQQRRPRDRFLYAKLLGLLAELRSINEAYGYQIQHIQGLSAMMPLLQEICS

For the compound `C=Cc1ccccn1`, the Potency entry in test [1], in test [2], in test [3], in test [5], in test [9] and in test [11] was “inactive” each time. Further, the Potency entry in [14] is “inactive”. Further, the call in test [4], in test [6], in [7], in test [8], in [10] and in test [12] was inactive. Besides, in test [13], the compound was called inactive.
As for `OCCCCC(O)CO` (centres undefined), the Potency entry in [1], in test [2], in test [3], in test [5], in test [11] and in test [14] was “inactive” each time. The outcome in test [4], in test [15], in test [6], in test [7], in test [8] and in [10] was inactive. In addition, the compound was classed as inactive in test [12] and in test [13]. In addition, the activity change, positive = activation in [16] was -0.533%.
Regarding `O=C1c2cccc3c2[C@H](CCC3)CN1[C@@H]1CN2CCC1CC2`, the Potency entry in test [1], in test [2], in test [3], in [9] and in [14] was “inactive” each time. The call in [4], in test [6], in [7], in [8], in [10] and in test [12] was inactive. In addition, the compound was called inactive in test [13]. Moreover, the activity change, positive = activation in [16] was 20.8% [at 42.5 µM] (active).
As for `CC(C)c1ccc2cc(C(C)C)ccc2c1`, the Potency in [1] is 15.9 µM (active). In addition, the Potency result in test [2], in test [3], in [5], in test [9], in [11] and in test [14] was “inactive” in each case. Also, the result in test [4], in test [6], in test [7], in test [8], in test [10] and in test [12] was inactive. For the same compound, in [13], the compound was classed as inactive.
For `CC(C)CCCC(C)(C)O`, the Potency entry in test [1], in test [2], in test [3], in [17], in [5] and in [9] was “inactive” each time. Also, the Potency entry in test [11] and in [14] was “inactive” in each case. Also, the compound was classed as inactive in test [4], in [6], in [7], in test [8], in test [10] and in test [12]. Besides, the outcome in test [13] was inactive.
Turning to `Cc1ccccc1C(=O)Nc1ccc(C(=O)N2CCCC(N(C)C)c3ccccc32)cc1` (centres undefined), the Potency result in [1], in test [2], in test [3], in [5], in [9] and in test [14] was “inactive” each time. For the same compound, the call in test [4], in test [6], in [7], in test [8], in test [12] and in test [13] was inactive.
Regarding `Cc1ccccc1N=O`, the Potency entry in test [1], in test [2], in test [3], in test [18], in test [5] and in test [9] was “inactive” throughout. Besides, the Potency entry in test [19], in test [11] and in test [14] was “inactive” throughout. The result in test [4], in test [15], in [6], in test [7], in test [8] and in [12] was inactive. In test [16], the activity change, positive = activation is 6.56%.
Take `CC(=O)CCCCn1c(=O)c2c(ncn2C)n(C)c1=O`: the Potency result in test [1], in test [2], in test [3], in test [5], in test [9] and in [19] was “inactive” throughout. The Potency result in test [11] and in [14] was “inactive” in each case. Also, the call in [4], in test [15], in test [6], in [7], in test [12] and in test [13] was inactive. Further, the activity change, positive = activation in test [16] is -5.11% [at 42.5 µM].
